According to PubChem BioAssay (NCI):
About 83,000 compounds went through this panel and 20% of them were active in at least one assay; those are over-represented in the sample as a whole.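 How to read the values: 0–100, growth inhibition (40 = 60% inhibited); 0, no net growth; -100 to 0, cell death (-40 = 40% of starting cells died; -100 = all dead).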 Unmarked numbers belong to inactive results. Calls of active or inactive are those of the source. Rule for the calls: active = growth percent below 10; inactive = the rest.

Assays:
Experiment in all cases: NCI-60 one-dose screen, 48 h (100 = growth as untreated, 0 = no growth, -100 = all killed)
Conditions in all cases: 10 µM unless noted
RPMI-8226 leukemia = tested on: RPMI-8226 leukemia
OVCAR-8 ovarian = tested on: OVCAR-8 ovarian
OVCAR-5 ovarian = tested on: OVCAR-5 ovarian
OVCAR-4 ovarian = tested on: OVCAR-4 ovarian
SK-OV-3 ovarian = tested on: SK-OV-3 ovarian
IGROV1 ovarian = tested on: IGROV1 ovarian
OVCAR-3 ovarian = tested on: OVCAR-3 ovarian
HS 578T breast = tested on: HS 578T breast
NCI/ADR-RES ovarian = tested on: NCI/ADR-RES ovarian
T-47D breast = tested on: T-47D breast

Structure (SMILES) | growth (RPMI-8226 leukemia) | growth (OVCAR-8 ovarian) | growth (OVCAR-5 ovarian) | growth (OVCAR-4 ovarian) | growth (SK-OV-3 ovarian) | growth (IGROV1 ovarian) | growth (OVCAR-3 ovarian) | growth (HS 578T breast) | growth (NCI/ADR-RES ovarian) | growth (T-47D breast)
[Cl][Ru].c1ccc(-c2cccc(-c3ccccn3)n2)nc1.c1ccc(-c2ccnc3c2ccc2c(-c4ccccc4)ccnc23)cc1 | -10.5% (active) | 68.2% | 68.1% | 47.3% | 46.8% | 21.4% | 13.8% | 13.4% | 71.5% | 14.2%
CS(=O)(=O)c1ccc(-c2nc3ccccn3c2/C=N/Nc2nc(-c3ccc(Cl)cc3)cs2)cc1 | 82.2% | 98% | 104% | 105% | 140% | 115% | 124% | 107% | 104% | 78%
N#Cc1c(-c2ccc(F)cc2)nc2c(C#N)c(Nc3ccccc3)nn2c1N | 104% | 101% | 98.9% | 103% | 117% | 107% | 106% | 99.6% | 103% | 88.3%
C#Cc1nc(C2=C(C)C(OC(=O)CCC(=O)O)CC2)cs1 (stereo not given) | 102% | 99.3% | 125% | 108% | 125% | 5.79% (active) | 121% | 92.5% | 89.7% | 98%
CC(=O)Oc1ccccc1C(=O)Nc1ccc(C(=O)/C=C/c2cccs2)cc1 | 96.2% | 107% | 109% | 104% | 132% | 116% | 122% | 120% | 106% | 100%
OC1CCN(CCCOc2c3ccccc3nc3c2oc2ccc(Cl)cc23)CC1 | -3.88% (active) | 18.7% | 21.2% | 19.1% | 45.6% | 1.4% (active) | 27.7% | 32% | 21.5% | 35.9%
C/C(=C(/c1ccc(Cl)cc1)c1ccc(OCCN)cc1)c1ccc(C)cc1 | 96.5% | 100% | 101% | 97% | 120% | 100% | 105% | 96.7% | 111% | 96.8%
COc1cc2nc(-c3ccc(C)cc3)cc(OCCCNCC3CCCO3)c2cc1OC (stereo not given) | 24.1% | 46.8% | 56.7% | 89.8% | 113% | 49.1% | 101% | 84.3% | 54.8% | 66%
CN(C)CCCNc1c2ccc(Cl)cc2nc2c1oc1ccccc12 | -21.1% (active) | -17.9% (active) | 1.91% (active) | 8.04% (active) | 42% | -13% (active) | 31% | 37% | 2.84% (active) | 46.3%
COc1cc2nc(-c3ccc(Cl)cc3)cc(OCCCNCC3CCCO3)c2cc1OC (stereo not given) | 8.63% (active) | 42.2% | 50.1% | 79.4% | 88.4% | 33.7% | 87.7% | 76.6% | 46.8% | 77.1%
CN(C)c1ccc(/C=c2\sc3nc4ccccc4n3c2=O)cc1 | 104% | 106% | 102% | 107% | 124% | 77.2% | 124% | 101% | 107% | 83.8%
COc1cc2nc(-c3ccc(C(F)(F)F)cc3)cc(OCCCNCC3CCCO3)c2cc1OC (stereo not given) | -13.1% (active) | 35.6% | 40.6% | 62.4% | 86.2% | 28.5% | 65.4% | 55.6% | 41.4% | 38%
O=C1NC(=C(Cl)Cl)/C(=N/S(=O)(=O)N2CCCCC2CC2(C(F)(F)F)N=N2)N1 (stereo not given) | -6.5% (active) | 17.6% | 91.1% | -10.2% (active) | 136% | -0.053% (active) | -15.1% (active) | 52.2% | 63.4% | 65.7%
O=C(CSc1nccc(=O)[nH]1)Nc1ccc(-c2nc3ccccc3[nH]2)cc1 | 109% | 103% | 109% | 112% | 103% | 102% | 123% | 119% | 111% | 106%
CCN1CCN(S(=O)(=O)c2oc(-c3ccc(Cl)cc3)nc2C#N)CC1 | 29% | 85% | 94.8% | 105% | 129% | 7.89% (active) | 41.8% | 105% | 96% | 7.45% (active)
NS(=O)(=O)c1ccc(Nc2nc(Nc3ccccc3)nc(-n3nc(-c4ccccc4)cc3-c3ccccc3)n2)cc1 | 6.63% (active) | 40% | 78.1% | 37.9% | 65.8% | 25.6% | 31.5% | 64.6% | 45% | 36.9%
COc1cc(OC)c(C2SCC(=O)N2Nc2ncnc3ccccc23)cc1OC (stereo not given) | 115% | 106% | 109% | 103% | 127% | 106% | 119% | 112% | 104% | 106%
Oc1c(Cl)cc(Cl)c2ccc(CN3CCCCC3)nc12 | 38.1% | 23% | 55.7% | 33.3% | 62.1% | 33.9% | 27.6% | 66.5% | 19.3% | 48.1%
NS(=O)(=O)c1ccc(Nc2nc(SCC(=O)c3ccc(Cl)cc3)nc3ccccc23)cc1 | 83.6% | 95.6% | 100% | 91.3% | 110% | 82.8% | 102% | 92.2% | 105% | 77.6%
Cc1ccc(C(=O)Nc2cccc(C(F)(F)F)c2)cc1Nc1nc(-c2cnccn2)nc2c1cnn2C | 61.8% | 77.3% | 39.2% | 83.7% | 97.9% | 52.7% | 97.9% | 51.2% | 75.6% | 74.5%
COc1cc(-c2ccc3ncnc(NC(C)c4ccccc4)c3c2)cnc1OC (stereo not given) | 26.5% | 55.2% | 42.8% | 49% | 40.4% | -23.2% (active) | 25.2% | 21.1% | 58.8% | 1.57% (active)
Clc1ccc2c(OCCCN3CCOCC3)c3oc4ccccc4c3nc2c1 | 29% | 31.2% | 35.1% | 59% | 71.8% | 19.7% | 69.5% | 38.4% | 36.3% | 40.8%
N#Cc1nc(-c2ccccc2)oc1S(=O)(=O)N1CCN(CCc2ccccn2)CC1 | 36.1% | 84.9% | 86.3% | 89.7% | 137% | 10% | 31.2% | 106% | 99.2% | -24.2% (active)
N#Cc1nc(-c2ccccc2)oc1N1CC[C@@H](CO)C1 | 99.5% | 100% | 108% | 101% | 116% | 94.5% | 109% | 111% | 102% | 98.1%
Cc1nc(-c2cc3ccccc3oc2=O)ccc1C(=O)/C=C/c1ccc(N2CCOCC2)cc1 | 93.4% | 81% | 101% | 72.4% | 88.7% | 82.6% | 87% | 59.7% | 67.3% | 80.2%
CN(C)CCCOc1c2ccc(Cl)cc2nc2c1oc1ccccc12 | -22.1% (active) | -17.8% (active) | 4.62% (active) | 1.72% (active) | -8.76% (active) | -8.93% (active) | -10.4% (active) | 5.22% (active) | 3.15% (active) | 13.5%
CC(C)(C)Nc1nc2c(OCCc3ccccc3)cccn2c1-c1ccc(O)cc1 | 19% | 65.9% | 70.2% | 65% | 110% | 75.4% | 74.9% | 86.7% | 50.4% | 35.9%
